Compound activity (PubChem)
Tau fluor cs: counter-screen for tau fibril formation inhibitors | hit rate 0.93% among 280,000 | AID 1463 | tau K18 P301L Alexa594 fluorescence, heparin fibrillization | Potency, µM (doses to about 57.7 µM); further: nearly all actives have a fitted effect of over 55% in size
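Human K18 P301L tau (15 uM unlabeled plus 0.24 uM Alexa 594-labeled, final) in 100 mM sodium acetate pH 7 was mixed with compound and 20 uM heparin and incubated 6 hr at 37 C.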
TR SRC2 fluor cs: alters Texas Red total fluorescence, flagging assay interference | TRb/SRC2 Texas Red total fluorescence interference | hit rate 0.29% among 280,000 | Potency, µM (titrated, usually from 106 µM); active means well fitted curve in either direction with a large enough effect; inconclusive means small, poorly fitted or top-dose-only effect
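Human TRb ligand-binding domain at 0.6 uM with 20 nM Texas Red SRC2 peptide in Tris buffer containing 1 uM T3 and 5% DMSO, incubated with compound 5 h at ambient temperature. Total fluorescence (555/632 nm) calculated as parallel + 2 × perpendicular.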
TRb SRC2 PPI: disrupts binding of human TR beta to SRC2; hit rate 0.065% among 280,000; TRbeta-SRC2 peptide binding, fluorescence polarization; receptor liganded with 1 µM T3; P10828; Potency, µM (top dose mostly 106 µM), actives largely listed as inhibitors; further: nearly all actives have a fitted effect of over 50% in size
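Fluorescence polarization of 20 nM Texas Red SRC2 peptide (20-aa NR interaction domain) bound to 0.6 uM human TRb ligand-binding domain, with 1 uM T3, after 5 hr at ambient temperature; inhibition seen as decreased polarization.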
RGS12 GoLoco inh: RGS12 GoLoco-Gai1 interaction inhibition | Gai1:RGS12 GoLoco peptide FP, rhodamine, 10 min | P63096 | AID 880 | hit rate 0.44% among 230,000 | Potency, µM (doses to about 61.6 µM), hits mostly inhibitors; active means well fitted inhibition curve with a large enough effect, not every such curve was filed as active; inactive means no such curve, though single readings can be large or run the other way; further: nearly all actives have a fitted effect of over 30% in size
Target sequence (P63096 whole entry, looked up): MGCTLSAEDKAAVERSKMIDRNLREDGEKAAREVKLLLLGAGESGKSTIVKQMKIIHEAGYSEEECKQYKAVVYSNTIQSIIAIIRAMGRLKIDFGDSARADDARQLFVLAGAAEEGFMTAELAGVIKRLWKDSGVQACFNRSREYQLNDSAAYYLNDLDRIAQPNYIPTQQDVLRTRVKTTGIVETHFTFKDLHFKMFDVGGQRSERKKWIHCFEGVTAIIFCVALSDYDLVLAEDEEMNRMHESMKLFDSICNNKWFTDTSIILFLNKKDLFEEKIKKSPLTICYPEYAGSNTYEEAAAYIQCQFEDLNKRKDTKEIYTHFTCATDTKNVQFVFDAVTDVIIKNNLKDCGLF
Tau fibril ThT: inhibitors of human tau fibril formation, thioflavin T binding. P10636. recombinant tau K18 P301L, heparin-induced fibrillization, ThT fluorescence. Potency, µM (top dose mostly 57.4 µM), actives largely listed as inhibitors. hit rate 2.1% among 270,000. AID 1460; further: nearly all actives have a fitted effect of over 55% in size
Target sequence (P10636 561-689 P618L limits assumed): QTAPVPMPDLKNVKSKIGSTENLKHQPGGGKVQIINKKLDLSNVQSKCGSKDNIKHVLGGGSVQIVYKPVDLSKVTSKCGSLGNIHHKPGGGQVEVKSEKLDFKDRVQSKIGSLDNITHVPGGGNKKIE
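Aggregation was driven by heparin (20 uM final) acting on recombinant tau […] bearing P301L in 100 mM sodium acetate pH 7; fibrils were detected with Thioflavin T.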
Tau FP inhib: tau fibrillization inhibition (FP) | P10636 | K18 P301L tau heparin fibrillization, Alexa594 FP, 6 h | Potency, µM (highest dose often 57.7 µM), most hits filed as inhibitors | hit rate 0.39% among 280,000; further: nearly all actives have a fitted effect of over 55% in size
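Heparin (20 uM) drove fibril formation of recombinant tau K18 P301L, 15 uM unlabeled with 0.24 uM Alexa 594 label, for 6 hr at 37 C in 100 mM sodium acetate pH 7. Fluorescence polarization (555/632 nm) read 1 hr after 30 uM ThT.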
Large screens that a line does not name were inactive; ! = not active in a repeat; [ ] = another dose, or the depositor's remark. Sampled rows, rich in hits. Any-hit rate of the full collection: about 3.1%. Unless noted, the call rests on the fitted dose curve; in most records, active means well fitted curve in the direction sought with a large enough effect; inconclusive means small, poorly fitted or top-dose-only effect, or another doubt; inactive means no such curve, though single readings can be large; an effect the other way counts as inactive or inconclusive.

C/C(=N\O)C(=O)NCc1ccncc1	none
Nc1n[nH]c(=S)n1/N=C1/C(=O)Nc2ccccc21	Tau fibril ThT 18µM, Tau FP inhib inconclusive
Cc1ccc(-c2cc3ncc4c(n3n2)-c2ccccc2OC4)cc1	none (no result: RGS12 GoLoco inh)
CC1CCCN(C(=S)SCC(=O)c2cc(Br)cc(Br)c2O)C1 (centres undefined)	Tau fluor cs inconclusive, Tau fibril ThT 15.8µM, Tau FP inhib inconclusive
Fc1cccc(NC(=S)NNc2c3ccccc3nc3ccccc23)c1	Tau fluor cs 11µM[quencher], Tau fibril ThT 7.9µM
C=CC1=C(C)/C(=C/c2[nH]c(Cc3[nH]c(/C=C4\NC(=O)C(C)=C4C=C)c(C)c3CCC(=O)O)c(CCC(=O)O)c2C)NC1=O	Tau fluor cs inconclusive, Tau fibril ThT 10µM, Tau FP inhib inconclusive
CCOC(=O)c1sc2nc(C)c3c(c2c1N)CC(C)(C)OC3	none
CCn1c(O)c(N=Nc2ccc(Cl)c(C(=O)O)c2)c2ccccc21	Tau fibril ThT 4.5µM
CSc1nsc(/C=C/Nc2ccc(Cl)cc2)c1C#N	Tau fluor cs inconclusive, Tau fibril ThT 16µM
Cc1cc(N=Nc2c(O)c3ccccc3[nH]c2=O)ccc1N=Nc1ccc(C(=O)N(C)C)cc1	Tau fluor cs inconclusive, Tau fibril ThT 2.2µM
O=C(/C=C/c1ccc(O)c(O)c1)O[C@@H](C(=O)O)[C@@H](OC(=O)/C=C/c1ccc(O)c(O)c1)C(=O)O	none (no result: Tau fluor cs, Tau fibril ThT, Tau FP inhib)
O=C(CNc1cccc(C(F)(F)F)c1)N/N=C/c1cn(-c2ccccc2)nc1-c1ccccc1	Tau fluor cs inconclusive, Tau FP inhib 8.9µM
CC(C)OC(=O)n1c(=S)oc2ccccc21	none
CCc1nn2c(=O)cc(COC(=O)COc3ccc(OC)cc3)nc2s1	none (no result: RGS12 GoLoco inh)
COCCNC(=O)CSc1nc(-c2ccc(C)cc2)[nH]c1-c1ccc(OC)cc1	Tau FP inhib inconclusive (no result: RGS12 GoLoco inh)
CCOC(=O)c1c(C)oc2nc(C)nc(NCCCN3CCN(c4ccccc4)CC3)c12	Tau fibril ThT inconclusive, Tau FP inhib inconclusive (no result: RGS12 GoLoco inh)
CN1C(=O)CS/C1=N\NC(=O)COc1cccc2cccnc12	Tau fibril ThT 10µM
N#Cc1ccc(C(=O)Nc2ccc(N3CCN(C(=O)c4ccco4)CC3)cc2)c(F)c1	Tau fibril ThT 1µM
Cc1ccc(N(C)C(=O)CC(C)S(=O)(=O)c2ccc3c(c2)NC(=O)CO3)cc1 (centres undefined)	TR SRC2 fluor cs 13µM[quencher] (no result: RGS12 GoLoco inh)
COc1ccc(-c2csc(N3C(=O)C4C5c6ccccc6C(c6ccccc65)[C@@H]4C3=O)n2)cc1 (some centres undefined)	none
CC(=O)Oc1c(C)cc(Cl)cc1C(=O)Nc1ccc([N+](=O)[O-])cc1Cl	Tau fluor cs inconclusive, Tau fibril ThT 2.8µM
CCN(CCn1cccn1)C(=O)CCc1nnc(C2CCCCC2)o1	none
O=C(N/N=C/c1ccc(-c2ccc([N+](=O)[O-])cc2)o1)c1cccnc1	Tau fibril ThT inconclusive
CCOc1cc(/C=C2/SC(=S)NC2=O)ccc1OC(=O)c1ccco1	Tau fibril ThT 13µM, Tau FP inhib inconclusive
O=C1/C(=C/c2ccc([N+](=O)[O-])cc2)C=C(c2ccccc2)N1c1ccc(O)cc1	Tau fluor cs 11.2µM[quencher], Tau fibril ThT 5.62µM
CC(Oc1ccc(Cl)cc1Cl)c1nc(-c2ccc(NC(=O)c3cccnc3)cc2)no1 (centres undefined)	Tau fluor cs inconclusive, Tau FP inhib 15.8µM
Cc1c2cccn2cc[n+]1C	RGS12 GoLoco inh 8.91µM
COc1ccc(CN2CCN(C(=O)c3cccc(OC)c3OC)CC2)cc1OC	none
CC(C)(C)C(=O)CSc1nc2ccsc2c(=O)n1Cc1ccccc1F	none (no result: RGS12 GoLoco inh)
CCC(C)(C)NC(=O)C(c1ccc(C)cc1)N(CC1CCCO1)C(=O)CNC(=O)c1cccs1 (centres undefined)	none
O=C(CCCOc1ccc(Cl)cc1Cl)N/N=C/c1ccccc1	none
CCC(C)NC(=O)C1CCN(S(=O)(=O)N2CCOCC2)CC1 (centres undefined)	none
N#CC1=C(N)C2=C(N3CCCCC3)CCCC2C1(C#N)C#N (centres undefined)	Tau fluor cs inconclusive, Tau fibril ThT 32µM, Tau FP inhib inconclusive
N#CC1=C(SCC(=O)c2ccccc2)NC2=C(C(=O)CCC2)C1c1ccco1 (centres undefined)	Tau fibril ThT 13µM, Tau FP inhib 32µM
O=C(Nc1ccccc1)N(O)c1ccc(Cl)cc1	Tau fibril ThT 25µM, Tau FP inhib inconclusive
Cc1cc(OC(=O)c2c(C)cc(O)cc2O)cc(O)c1C(=O)O	none
CN1C2C=C3C(C#N)=C(N)C(C#N)(C#N)[C@@H](c4cccc(F)c4)[C@@H]3C1CC2 (some centres undefined)	Tau fibril ThT 20µM, Tau FP inhib inconclusive
CC(=O)C1=C(C)OC2(O)c3ccccc3C(=O)C12O (centres undefined)	Tau fibril ThT 2.24µM, Tau FP inhib inconclusive
CCc1ccc(OCC(=O)NC2CC(C)(C)NC(C)(C)C2)cc1	Tau fibril ThT 12.6µM
Cc1ccnc(SCc2nc3ccccc3s2)n1	none
Cc1ccc(C)c(NC(=O)CCS(=O)(=O)c2cccc3nsnc23)c1	none (no result: RGS12 GoLoco inh)
CCCN1CCCc2ccccc21	none
COc1ccc(/C=C2\CCCC(C(=O)C(F)(F)F)=C2O)cc1OC	Tau fibril ThT 15.8µM, Tau FP inhib inconclusive
CC1=NN(c2nc(-c3ccccc3)cs2)C(=O)C1N=Nc1ccccc1 (centres undefined)	Tau fluor cs inconclusive, Tau fibril ThT 2.24µM
CN1C2CCC1CC(OC(=O)C(O)c1ccccc1)C2 (centres undefined)	RGS12 GoLoco inh 28µM!
O=C1/C(=C/c2ccc(O)c([N+](=O)[O-])c2)SC(=S)N1Cc1ccccc1	Tau fluor cs inconclusive, Tau fibril ThT 7.08µM
CC1=C(C(=O)Nc2ccc(Cl)cc2)C(c2ccc(C(F)(F)F)cc2)n2nnnc2N1 (centres undefined)	Tau fluor cs inconclusive, Tau FP inhib 22.4µM (no result: RGS12 GoLoco inh)
Cc1[nH]nc2c1C(c1c[nH]c3ccccc13)C(C#N)=C(N)O2 (centres undefined)	none (no result: Tau fibril ThT)
O=[N+]([O-])c1ccccc1-c1ccc(/C=N/n2cnnc2)o1	Tau fibril ThT inconclusive
O=C(CNC(=O)c1ccc(F)cc1)N/N=C/c1ccc(O)c([N+](=O)[O-])c1	Tau fibril ThT inconclusive
CCN(CC)c1ccc(C(=O)Nc2ccc3nc(N(CC)CC)cc(C)c3c2)cc1	Tau fluor cs 14µM[quencher], Tau fibril ThT 3.5µM (no result: RGS12 GoLoco inh)
O=C(Nn1c(O)c(C=C2N=c3ccccc3=N2)sc1=S)c1ccccc1	Tau fluor cs 14µM[quencher], Tau fibril ThT 14µM
